± gives the standard deviation of the averaged measurements.

The test deals with DLD1. The test can be described thus: cell viability (CellTiter-Glo) relative to plate median (fraction of plate median); higher = more viable cells. Particulars: 5 µM; treatment time 24 h; reporter: 7TFP. The essentials:
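Colorectal cancer cell lines stably carrying lentiviral TCF/Wnt firefly luciferase reporters (7TFP or TCF4/Wnt) were plated in 384-well plates and, 24 h later, given library compounds at a final 5 µM for 24 h. Firefly luciferase or CellTiterGlo luminescence was read on parallel plates with a Tecan F500 reader. Each well's signal was normalised to the plate median in webcellHTS2 (additive, without log transformation). Values are the mean of two independent replicates.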
For `O=c1cc(-c2ccccc2)oc2cccc(O)c12`, the cell viability was 0.972 ± 0.068.
With `C[C@]12CCC(=O)C=C1C=C[C@@H]1[C@@H]2CC[C@@]2(C)[C@H]1CC[C@@]21CCC(=O)O1` the figure was 0.884 ± 0.075.
Next, `CCc1cnn2c(NCc3ccc[n+]([O-])c3)cc(N3CCCC[C@H]3CCO)nc12` [Dinaciclib]: 0.99 ± 0.042; `O=C(/C=C/c1ccc(O)c(O)c1)OCCc1ccccc1`: 0.892 ± 0.031.
With `O=C(Cn1ccnc1[N+](=O)[O-])NCCO` the figure was 0.992 ± 0.04.
In the case of `O=C(O)c1cc(O)c(O)c(O)c1`, the cell viability is 0.906 ± 0.059.
`Cc1cc(O)c(C=O)c2c1C(=O)Oc1c(COC(=O)/C=C/C(=O)O)c(O)c(C(=O)O)c(C)c1O2` gave a cell viability of 0.992 ± 0.026.
With `CC(C)c1c(O)ccc2c1CCC1[C@@](C)(C=O)CCC[C@]21C` (stereo partly specified), the cell viability came out at 1.03 ± 0.021.
Next, `CC(=O)OC(C)(C)[C@@H]1Cc2cc3ccc(=O)oc3cc2O1`: 1.06 ± 0.014.
For `CCOC(=O)[C@H](CCc1ccccc1)N[C@@H](C)C(=O)N1Cc2ccccc2C[C@H]1C(=O)O`, the cell viability is 0.99 ± 0.057.
Molecule `COc1cc(/C=C/C(=O)O)cc(OC)c1OC` had a cell viability of 0.983 ± 0.016.
In turn, `CC(=O)OC1CCC2(O)CC1(C)CCC1C2CC1(C)C` (stereo unspecified) returned a cell viability of 1.03 ± 0.014.
The molecule `C[C@@H]1CC[C@@]2(OC1)O[C@H]1C[C@H]3[C@@H]4CC[C@H]5C[C@@H](O)CC[C@]5(C)[C@H]4CC[C@]3(C)[C@H]1[C@@H]2C` gave a cell viability of 0.953 ± 0.0057.
Next, `CC(=O)OCC(=O)[C@@]1(O)CC[C@H]2[C@@H]3CCC4=CC(=O)CC[C@]4(C)[C@@]3(F)[C@@H](O)C[C@@]21C`: 0.975 ± 0.027; `COc1ccc2c3c1O[C@H]1C[C@@H](O)C=C[C@@]31CCN(C)C2`: 1.04 ± 0.05; `CCCCC(=O)N(Cc1ccc(-c2ccccc2-c2nnn[nH]2)cc1)[C@H](C(=O)O)C(C)C`: 0.908 ± 0.081.

The values above are taken from the supplement of paper PMC6522484.
